NS1 function inh: qHTS Assay for Inhibitors of Influenza NS1 Protein Function | Potency, µM (series often up to 46.1 µM), inactives show at the highest dose activity, positive = more growth | 270,000 tested, 0.4% active; also: potency is read from the fitted curve at half-maximal effect; actives are rising curves; nearly all actives have a fitted effect of over 50% in size
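S. cerevisiae expressing influenza A NS1, grown in glucose, washed, then diluted 1:100 into pH 6.0 -URA galactose medium with 23 nl compound. Growth recovery read as OD600; NS1-free strain serves as control.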
SARS PLP yeast: qHTS of Yeast-based Assay for SARS-CoV PLP; 330,000 tested, 0.19% active; Potency, µM (doses to about 32.9 µM), for inactives: at the top dose activity, positive = growth rescue, usual class: activators; S. cerevisiae expressing SARS-CoV PLpro, growth rescue; AID 485353, 2010; also: potency is read from the fitted curve at half-maximal effect; 0% is about no effect; nearly all actives have a fitted effect of over 55% in size
CHX counter: Cycloheximide Counterscreen for Small Molecule Inhibitors of Shiga Toxin. cell reporter, cycloheximide protein synthesis inhibition counterscreen. max response, %. 300,000 tested, 12% active; in the data active = max response mostly above about 13%, no sharp cut-off; inactive = mostly below about 14%; also: read at 38.3 µM for the half of the compounds with a filed dose; 0% is about no effect
Shiga toxin inh: A qHTS for Small Molecule Inhibitors of Shiga Toxin | Vero cells, Shiga toxin protein synthesis inhibition reporter | inhibition, % at 38.7 µM | 290,000 tested, 9.2% active | AID 2315, 2010; in the data active = inhibition mostly above about 28%, no sharp cut-off; inactive = mostly below about 43%; also: 0% is about no effect
Pf growth 96h: Primary qHTS for delayed death inhibitors of the malarial parasite plastid, 96 hour incubation | P. falciparum luciferase reporter growth, 96 h | Potency, µM (highest dose often 28.7 µM), without a hit: top-dose activity change, negative = inhibition, usual class: inhibitors | 320,000 tested, 6.9% active | AID 504834, 2011; active = well fitted inhibition curve with a large enough effect; inconclusive = small, poorly fitted or top-dose-only effect, or another doubt; inactive = no such curve, though single readings can be large or run the other way; also: potency is read from the fitted curve at half-maximal effect; % is scaled to controls: 0 for no effect and ±100 for the full control effect
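Two-generation exposure (96 h) targets delayed-death phenotype. Reporter parasites carrying integrated firefly luciferase, in red cells at 2% hematocrit and 0.05% parasitemia final, kept at 37 C, 5% CO2; luminescence loss indicates inhibition.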
Pf growth 48h: Primary qHTS for delayed death inhibitors of the malarial parasite plastid, 48 hour incubation; P. falciparum luciferase growth in erythrocytes, 48 h; Potency, µM (series often up to 28.7 µM), without a hit: at the top dose activity change, negative = inhibition, usual class: inhibitors; 310,000 tested, 5.9% active; AID 504832, 2011; active = well fitted inhibition curve with a large enough effect; inconclusive = small, poorly fitted or top-dose-only effect, or another doubt; inactive = no such curve, though single readings can be large or run the other way; also: potency is read from the fitted curve at half-maximal effect; % is scaled to controls: 0 for no effect and ±100 for the full control effect
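Here the parasites carry a stable luciferase gene and grow inside erythrocytes in Albumax-based RPMI medium with compound for one erythrocytic cycle. Activity is scored as loss of luminescent signal.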
An asterisk follows results filed as active. In the library only some 21% were active in any assay of this set; here they are far more common. Unless noted, calls follow the shape of the full dose curve.

Results for NC(N)=N/N=C/c1ccc(OCc2ccccc2)c(OCc2ccccc2)c1 ?
NS1 function inh: 13.6%; SARS PLP yeast: -0.6%; CHX counter: -5.7; Shiga toxin inh: 6.8; Pf growth 96h: inconclusive; Pf growth 48h: 0.522µM*

What do the screens show for `C/C(=N\NC(=O)c1cc(C)nc2ccccc12)c1cccs1`?
NS1 function inh: 0.8%; SARS PLP yeast: 0.8%; CHX counter: -1.2; Shiga toxin inh: -3.7; Pf growth 96h: inconclusive; Pf growth 48h: -16.2%

What do the screens show for `COC(CN1CCc2c(C)nc3c(C#N)cnn3c21)OC`?
NS1 function inh: 6.6%; SARS PLP yeast: 3.4%; CHX counter: -0.8; Shiga toxin inh: -2.8; Pf growth 96h: -2.6%; Pf growth 48h: -1.5%

Results for CC(C)N1CCC(N2CCN(C3CCCC3)CC2CCO)CC1 (stereo not drawn) ?
NS1 function inh: 7.9%; SARS PLP yeast: -0.1%; CHX counter: 0.4; Shiga toxin inh: -6.8; Pf growth 96h: 13.1µM*; Pf growth 48h: -14.3%

What do the screens show for `Cc1ccc(-c2cc(-c3ccccc3[N+](=O)[O-])[nH]n2)c(O)c1`?
NS1 function inh: -135.0%; SARS PLP yeast: -16.3%; CHX counter: 31.0*; Shiga toxin inh: 75.4*; Pf growth 96h: -18.3%; Pf growth 48h: -18.2%

What do the screens show for `O=C(NCCc1cccnc1)C1CCC(=O)N(CCc2cccc(F)c2)C1` (stereo not drawn)?
NS1 function inh: 21.3%; SARS PLP yeast: 5.4%; CHX counter: 10.0; Shiga toxin inh: 1.6; Pf growth 96h: inconclusive; Pf growth 48h: 36.9%

What do the screens show for `COc1ccc(NS(=O)(=O)c2cccc(-c3n[nH]c(=S)n3Cc3ccccc3)c2)cc1`?
SARS PLP yeast: 9.3%; CHX counter: 5.4; Shiga toxin inh: -8.9; Pf growth 96h: 23.9%; Pf growth 48h: inconclusive

How did COc1cc(CC(=O)OCc2ccccc2F)cc(OC)c1OC do in these assays?
NS1 function inh: -20.2%; SARS PLP yeast: -0.3%; CHX counter: 0.7; Shiga toxin inh: 7.6; Pf growth 96h: 15.3%; Pf growth 48h: 16.8%

Results for Cc1ccc(C)c(N2CCN(C(=O)CN(C)S(=O)(=O)c3cnc[nH]3)CC2)c1 ?
NS1 function inh: 0.2%; SARS PLP yeast: -1.5%; CHX counter: 2.7; Shiga toxin inh: 4.3; Pf growth 48h: inconclusive

How did CCOC(=O)c1cnc2cc(C)nn2c1C do in these assays?
NS1 function inh: 1.2%; SARS PLP yeast: 7.9%; CHX counter: 10.4; Shiga toxin inh: 26.4; Pf growth 96h: 1.5%

What do the screens show for `O=C(Oc1cccc(Nc2ncnc3ccccc23)c1)c1ccccc1Cl`?
NS1 function inh: -23.0%; SARS PLP yeast: 6.3%; CHX counter: -1.4; Shiga toxin inh: -4.2; Pf growth 96h: -19.3%; Pf growth 48h: inconclusive

What do the screens show for `Cc1ccc(-c2nc3ccccc3nc2-c2ccccc2)cc1`?
NS1 function inh: -5.2%; SARS PLP yeast: -4.8%; CHX counter: 11.3; Shiga toxin inh: -5.1; Pf growth 96h: inconclusive; Pf growth 48h: 30.1%

How did O=c1oc2ccc(Cl)cc2nc1/C=C(\O)c1ccco1 do in these assays?
NS1 function inh: -52.7%; SARS PLP yeast: -5.5%; CHX counter: 25.4*; Shiga toxin inh: 41.5*; Pf growth 96h: 14.7µM*; Pf growth 48h: inconclusive

What do the screens show for `CC1CC(=O)C2=C(C1)Nc1ccccc1SC2c1ccc(F)cc1` (stereo not drawn)?
NS1 function inh: -1.0%; SARS PLP yeast: -16.8%; CHX counter: -4.9; Shiga toxin inh: -6.2; Pf growth 96h: 4.15µM*; Pf growth 48h: 11.7µM*

What do the screens show for `CCN1C(=O)c2ccccc2Sc2ccc(C(=O)NCCCN(CC(C)C)CC(C)C)cc21`?
NS1 function inh: 5.1%; SARS PLP yeast: 1.3%; CHX counter: 23.2; Shiga toxin inh: -3.3; Pf growth 96h: 26.7%; Pf growth 48h: 10.4µM*

What do the screens show for `CC(=O)Nc1ccc(N/C=C/C(=O)c2ccc(Cl)cc2)cc1`?
NS1 function inh: 22.9%; SARS PLP yeast: 7.1%; CHX counter: 11.7; Shiga toxin inh: 27.1; Pf growth 96h: 39.0%; Pf growth 48h: 35.8%

Results for C=CCNc1nc(N)c([N+](=O)[O-])c(NCCO)n1 ?
NS1 function inh: 8.6%; SARS PLP yeast: 0.2%; CHX counter: -2.3; Shiga toxin inh: 11.6; Pf growth 96h: 0.8%; Pf growth 48h: -7.3%

Screening results: PubChem, National Center for Advancing Translational Sciences (NCATS)
